Data reported in PubChem BioAssay (NCI).
Compounds without any hit were thinned out: in the full panel of roughly 79,000, 15% have a hit. Cut-off read from the data, not from the text of the source: active = growth inhibition above about 70%; inactive = the rest. Where a SMILES comes first, the peptide text is derived from it. [ ]: non-standard residue; d: D form. The star is where a group is joined. Nle = CCCC[CH](N)C(=O)O; Cbz = O=C(OCc1ccccc1)*; OBn = c1ccc(CO*)cc1

Experiments:
[1] = NCI Yeast Anticancer Drug Screen. Data for the rad50 strain (AID 155);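 note: 0% = growth of vehicle-only cultures of the same strain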; details: S. cerevisiae rad50 strain growth inhibition; at 50.0 µM; stronger effect = higher value
Summary of the method: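 Relative growth inhibition (compound vs vehicle) was measured in yeast with a defined repair-gene alteration.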

[2] = NCI Yeast Anticancer Drug Screen. Data for the mec2-1 strain (AID 157); details: S. cerevisiae mec2-1 strain, at 50.0 µM, stronger effect = higher value
Summary of the method: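 Vehicle-treated cultures served as reference for growth inhibition of compound-exposed mec2-1 yeast.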

[3] = NCI Yeast Anticancer Drug Screen. Data for the sgs1 mgt1 strain (AID 161);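 note: 0% = growth of cultures given vehicle only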; details: S. cerevisiae sgs1 mgt1 strain, at 50.0 µM, stronger effect = higher value
Summary of the method: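 Read-out: growth inhibition vs vehicle controls. Cells: mutant yeast strain deficient in DNA damage repair.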

[4] = NCI Yeast Anticancer Drug Screen. Data for the cln2 rad14 strain (AID 165);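 note: 0% = growth equal to vehicle treated cultures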; details: S. cerevisiae cln2 rad14 strain, at 50.0 µM, stronger effect = higher value
Summary of the method: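 Each compound was tested on cln2 rad14 yeast. Inhibition of growth was calculated against vehicle-exposed controls.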

[5] = NCI Yeast Anticancer Drug Screen. Data for the bub3 strain (AID 167); details: S. cerevisiae bub3 mutant strain, at 50.0 µM, stronger effect = higher value
Summary of the method: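 Screening used yeast with an engineered genetic alteration affecting cell cycle control. Compound-exposed cultures were compared with vehicle cultures, and reduced growth was taken as inhibition.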

[6] = NCI Yeast Anticancer Drug Screen. Data for the mlh1 rad18 strain (AID 175); details: S. cerevisiae mlh1 rad18 strain growth inhibition; at 50.0 µM; stronger effect = higher value
Summary of the method: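 Vehicle-treated cultures served as the reference for growth inhibition in a yeast strain carrying DNA damage repair alterations exposed to each compound.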

Measured: growth inhibition

COc1ccc(NC(=O)C(=O)C(C(=O)c2ccccc2)C2OC(=O)c3ccccc32)c([N+](=O)[O-])c1 (configuration not stated)
inactive: [1] 8.85% | [2] 5.6% | [3] -23.2% | [4] 26.1% | [5] 28.4% | [6] 8.1%

CCCCC(NC(=O)C1CCCN1C(=O)OCc1ccccc1)C(=O)OCc1ccccc1 (stereo not drawn) (Cbz-Pro-[Nle]-OBn; configuration not given here)
inactive: [1] 12.4% | [2] 12.2% | [3] 11.4% | [4] -10.9% | [5] -5.45% | [6] 15.9%

CC(NCc1cc(O)c(CNC(C)c2ccccc2)cc1O)c1ccccc1 (configuration not stated)
inactive: [1] 4.55% | [2] 0.4% | [3] 17.1% | [4] 25.2% | [5] 12.4% | [6] 1.95%

C#CCCOC(=O)c1ccccc1OC(C)=O
inactive: [1] -0.8% | [2] -9.55% | [3] -2.3% | [4] 11.5% | [5] 7.15% | [6] 5.15%

O=C1c2ccccc2C(=O)c2c(O)c3c(c(O)c21)CCCC3
inactive: [1] -14.4% | [2] 7.55% | [3] -1.05% | [4] -9.65% | [5] 1.95% | [6] 5.7%

CC1(c2ccc(Cl)cc2)NC(=O)N(CC(N)=O)C1=O (configuration not stated)
inactive: [1] 3.6% | [2] -0.1% | [3] -10.8% | [4] -11% | [5] -7.8% | [6] 8.6%

COc1cc(O)c2c(c1)Cc1cc(C)cc(O)c1C2=O
inactive: [1] 10.2% | [2] -1% | [3] 6.2% | [4] 22.5% | [5] 16.6% | [6] 1.65%

COc1cccc(C2CC(c3cc(OC)c(OC)c(OC)c3)CC(c3cccc(OC)c3)N2)c1 (configuration not stated)
inactive: [1] -5.4% | [2] 1.45% | [3] 15.2% | [4] 16.4% | [5] 19.6% | [6] 5.7%

CCOC(=O)C(Cc1ccc(N=NN(C)C)cc1)NC(=O)CC1c2ccccc2-c2ccccc21 (configuration not stated)
inactive: [1] 13.8% | [2] 7.2% | [3] 20.7% | [4] -6.25% | [5] 47.6% | [6] 8.3%

CC12CCC(=O)C=C1CCC1C2CCC2(C)C(C(=O)Cn3c(=O)cc[nH]c3=O)CCC12 (configuration not stated)
inactive: [1] 1.2% | [2] -3.7% | [3] -0.5% | [4] 15.8% | [5] -1.35% | [6] 1.85%

O=c1[nH]cc(CO)c(=O)[nH]1
inactive: [1] 0.35% | [2] 4.8% | [3] -1.7% | [4] 6% | [5] 11.9% | [6] -4%

O=C1C=C(c2ccccc2)CSC1
inactive: [1] 3.7% | [2] -10.1% | [3] -9.45% | [4] -79.3% | [5] -8.75% | [6] -4.85%

Cc1ccc(O)c(C)n1
inactive: [1] 4.2% | [2] 14% | [3] 0.15% | [4] 7% | [5] -0.2% | [6] -2.9%

COC(=O)c1cc(OC)nc(Cl)n1
inactive: [1] 3.9% | [2] 13.2% | [3] 1.45% | [4] -37% | [5] -11.9% | [6] 1.9%

Cc1ccc(/C(O)=C/c2nc3ccc([N+](=O)[O-])cc3nc2/C=C(\O)c2ccc(C)cc2)cc1
inactive: [1] 13.8% | [2] -3.45% | [3] -23.1% | [4] -28.6% | [5] -19.2% | [6] -14%

C/C(=N\N(c1ccccc1)c1ccccc1)c1c(O)cc(C)oc1=O
inactive: [1] -25.8% | [2] 8.2% | [3] 12.9% | [4] -27.4% | [5] 3.05% | [6] 14.8%

CC12CCCC=C1N(C=O)c1ccccc12 (configuration not stated)
inactive: [1] -6.1% | [2] 26.3% | [3] 14.7% | [4] 11.6% | [5] -28.1% | [6] 16.8%

Nc1ccc(S(=O)(=O)CCO)cc1
inactive: [1] 1.1% | [2] -7.5% | [3] 4.65% | [4] 4.45% | [5] -5.6% | [6] 3.6%

O=Cc1cc(Cl)cc(Cl)c1
inactive: [1] 5% | [2] -18.1% | [3] 0.85% | [4] 8.7% | [5] 8.95% | [6] 6.55%

CC(=O)O[C@H]1CSC[C@@H](OC(C)=O)C1[N+](=O)[O-] (some centres not stated)
inactive: [1] 37.5% | [2] 25.4% | [3] 17.7% | [4] 43.2% | [5] 18.8% | [6] 47.1%

ClCCCc1ccccc1C1=NCCc2ccccc21
inactive: [1] 28.4% | [2] 19% | [3] -14.5% | [4] 3.25% | [5] -14.7% | [6] 9.9%

N#CCCC(=O)O
inactive: [1] 17.6% | [2] 0.45% | [3] 11.7% | [4] 3.45% | [5] 2.5% | [6] 15.8%

O=C1C[C@@H]2CCCC[C@@H]2C12SCCS2
inactive: [1] -10.9% | [2] -18.6% | [3] -6.95% | [4] 13.8% | [5] -9.45% | [6] -5.25%

CNC(=O)n1cnc(N)n1 (tested in a mixture with another compound)
inactive: [1] -13.2% | [2] 8.2% | [3] 16.7% | [4] -25.3% | [5] -10.9% | [6] 13%

CCOC(=O)NCC1(c2ccccc2)CCN(Cc2ccccc2)CC1
inactive: [1] -9.75% | [2] -17.6% | [3] -11.9% | [4] 1.35% | [5] -14.9% | [6] -1.7%

CN(/N=C\c1ccc([N+](=O)[O-])cc1)C(=O)c1ccccc1
inactive: [1] -6.85% | [2] -4.15% | [3] 14.6% | [4] -33.6% | [5] 19.4% | [6] -7.35%

O=S(=O)(C/C=C/COc1ccccc1)c1ccc2ccccc2c1
inactive: [1] 3.05% | [2] 2.65% | [3] 23.8% | [4] 3.6% | [5] -5.85% | [6] -12.9%

O=C1NC(=O)c2c(Br)c(Br)c(Br)c(Br)c21
inactive: [1] -20.6% | [2] -32.9% | [3] 2.35% | [4] 9.6% | [5] -16.6% | [6] -1.55%

CCOC(=O)c1c(C#N)c2cnn(-c3ccccc3)c2n2cccc12
inactive: [1] 14.1% | [2] 9.8% | [3] -2.25% | [4] -64.2% | [5] -8.25% | [6] 36.1%

O=c1cc(O)n(C2=NCCN2)[nH]1
inactive: [1] -6.45% | [2] -23.6% | [3] -0.2% | [4] 16.2% | [5] -12.5% | [6] -9.95%

CN(CCC[N+](C)(C)C)C(=O)C(c1ccccc1)c1ccccc1
inactive: [1] 45% | [2] -0.25% | [3] 19.2% | [4] -9.55% | [5] 6.35% | [6] 2.7%

CC1=NN(c2ccccc2)C(N)C1 (configuration not stated)
inactive: [1] 17.7% | [2] 17.7% | [3] 23.3% | [4] 11.5% | [5] 25.4% | [6] 13.2%

O=c1[nH]cnc2c1ncn2CCc1ccc([N+](=O)[O-])cc1[N+](=O)[O-]
inactive: [1] 3% | [2] -6.15% | [3] 9.4% | [4] -54.9% | [5] -15.1% | [6] -7.95%

CN(C)C(=S)SCCC(=O)O
inactive: [1] 3.05% | [2] -4.3% | [3] 6.05% | [4] 8.5% | [5] -2.65% | [6] -8.2%

CC(=O)NC(C=O)C(O)C(O)C(O)C(=O)O (configuration not stated) (tested in a mixture with another compound)
inactive: [1] -25.4% | [2] -31.2% | [3] -22.2% | [4] 1.8% | [5] -22.9% | [6] -4.9%

COc1cc(OC)c(N=Nc2c(C)nc(N)nc2-c2ccccc2)cc1Cl
inactive: [1] 44.6% | [2] 5.45% | [3] 19.2% | [4] 20.3% | [5] 4.6% | [6] 23.9%

CC/C=C(\C)C1(CC)C(=O)NC(=O)N=C1N (configuration not stated)
inactive: [1] -1.35% | [2] 3.55% | [3] 5.9% | [4] 4.55% | [5] -2% | [6] -11.9%
